# Hits are enriched below; roughly 2.4% of the tested compounds scored in any of these assays.
# APEX1 inh: APE1 (human) endonuclease inhibition; recombinant APE1, TAMRA/BHQ-2 abasic DNA cleavage fluorescence; Potency, µM (top dose mostly 65.8 µM), without a hit: at the highest dose activity change, negative = inhibition, usual class: inhibitors; 350,000 compounds, 0.35% hits; AID 2517;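 further: potency means the concentration at half of the fitted maximal effect; plate controls were vehicle for no effect and reference inhibitor for full effect; nearly all actives have a fitted effect of over 55% in size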
#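 Activity was derived from the fluorescence gain between first and third kinetic reads (60 s intervals, ex 525/em 598 nm) after 50 nM THF-abasic TAMRA/BHQ-2 duplex was added to 0.75 nM APE1 preincubated 15 min with compound.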
# Pol eta inh-1: inhibitors of human DNA polymerase eta | recombinant Pol eta, fluorescent DNA replication assay | 390,000 compounds, 1.2% hits | Potency, µM (titrated, usually from 114 µM), inactives show at the top dose activity change, negative = inhibition, hits mostly inhibitors; further: potency means the concentration at half of the fitted maximal effect; on the % scale 0 is the no-effect control and ±100 the full control effect
# Target sequence (Q9Y253 whole entry, looked up): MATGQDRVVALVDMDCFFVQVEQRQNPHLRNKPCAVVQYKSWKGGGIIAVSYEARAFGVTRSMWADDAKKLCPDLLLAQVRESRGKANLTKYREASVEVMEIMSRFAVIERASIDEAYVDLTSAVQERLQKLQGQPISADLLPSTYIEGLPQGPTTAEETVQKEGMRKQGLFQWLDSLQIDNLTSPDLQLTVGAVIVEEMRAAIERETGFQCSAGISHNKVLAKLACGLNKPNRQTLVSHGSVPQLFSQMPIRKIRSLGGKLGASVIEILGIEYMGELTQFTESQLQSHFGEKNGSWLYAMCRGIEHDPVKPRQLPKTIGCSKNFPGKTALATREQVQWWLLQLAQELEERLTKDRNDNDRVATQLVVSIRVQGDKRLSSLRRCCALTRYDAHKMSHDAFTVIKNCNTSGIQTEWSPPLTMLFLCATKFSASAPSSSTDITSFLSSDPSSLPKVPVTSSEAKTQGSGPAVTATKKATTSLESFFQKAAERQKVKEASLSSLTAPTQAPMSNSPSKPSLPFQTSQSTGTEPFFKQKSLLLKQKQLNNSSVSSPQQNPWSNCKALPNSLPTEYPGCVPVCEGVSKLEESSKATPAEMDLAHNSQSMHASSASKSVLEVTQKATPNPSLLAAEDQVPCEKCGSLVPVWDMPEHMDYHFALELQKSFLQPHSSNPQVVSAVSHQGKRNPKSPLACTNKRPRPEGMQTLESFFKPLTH
#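 Fluorescent replication assay: 50 nM final substrate added after a 15 min room-temperature compound preincubation with 10 nM enzyme. Signal taken at 0 min and again at 10 min.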
# Pol kappa inh-1: DNA polymerase kappa (human) inhibition; AID 588579; 400,000 compounds, 0.53% hits; Q9UBT6; purified Pol kappa, fluorescent DNA synthesis assay, 10 min; Potency, µM (titrated, usually from 107 µM), inactives show at the top dose activity, negative = inhibition, actives largely listed as inhibitors; further: potency means the concentration at half of the fitted maximal effect; on the % scale 0 is the no-effect control and ±100 the full control effect
#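 Enzyme at 10 nM met test compounds for 15 min at room temperature. Substrate addition (50 nM final) began the reaction, which was monitored by fluorescence at 0 and 10 min.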
# POLI inh: DNA polymerase iota (human) inhibition; Pol iota fluorescent replication assay, 10 min; AID 588590; 390,000 compounds, 1% hits; Potency, µM (highest dose often 115 µM), for inactives: at the highest dose activity, negative = inhibition, usual class: inhibitors; Q9UNA4; further: potency means the concentration at half of the fitted maximal effect
#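 Pol iota at 10 nM preincubated 15 min with compounds at room temperature; reaction started with fluorescent substrate, 50 nM final. Fluorescence read kinetically at 0 and 10 min; buffer-only wells as negative control.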
# GLS inhibitor: inhibitors of human glutaminase (GLS). 410,000 compounds, 0.21% hits. AID 624170. GLS enzymatic activity, qHTS titration. Potency, µM (highest dose often 45.5 µM), for the others: at the highest dose activity change, negative = inhibition, most hits filed as inhibitors; further: potency means the concentration at half of the fitted maximal effect; on the % scale 0 is the no-effect control and ±100 the full control effect
#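 Assay buffer: 45 mM KH2PO4 pH 8.2, 0.02% Tween-20. hKGA acts on L-glutamine (1 mM solution added); product glutamate is reported by an oxidase/peroxidase Amplex Red coupling, with fluorescence taken at baseline and 30 min.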
# Pol beta inh: DNA polymerase beta (human) inhibition; P06746; Pol beta primer extension/strand displacement, fluorescence kinetic; Potency, µM (series often up to 114 µM), for the others: top-dose activity change, negative = inhibition, most hits filed as inhibitors; 340,000 compounds, 1.3% hits; further: potency means the concentration at half of the fitted maximal effect; on the % scale 0 is the no-effect control and ±100 the full control effect
#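 Preincubation: enzyme (10 nM) with compound, 15 min, RT. Reaction: substrate added to 50 nM final. Reads: 0 and 10 min. Analysis: normalized, Hill fit.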
# PGK validate: TbPGK inhibition, hit validation; shares compounds with Pol kappa inh-1; TbPGK coupled GAPDH assay, Kinase-Glo luminescence; Potency, µM (highest dose often 57.5 µM), for the others: at the top dose activity change, negative = inhibition, most hits filed as inhibitors; 500 compounds, 79% hits; AID 686980; further: potency means the concentration at half of the fitted maximal effect; on the % scale 0 is the no-effect control and ±100 the full control effect; nearly all actives have a fitted effect of over 65% in size
# Pol iota confirm: Confirm cherry-picked inhibitors of human polymerase iota; shares compounds with Pol kappa inh-1; Pol iota primer extension, TAMRA/BHQ fluorescence; AID 720496; 1,500 compounds, 77% hits; Potency, µM, hits mostly inhibitors; further: potency means the concentration at half of the fitted maximal effect
# Pol kappa inh-2: confirmation of human DNA polymerase kappa inhibitors | shares compounds with Pol eta inh-1 | purified Pol-kappa, fluorescent strand-displacement substrate | Potency, µM, most hits filed as inhibitors | 920 compounds, 76% hits; further: potency means the concentration at half of the fitted maximal effect
# Pol eta inh-2: Pol eta (human) inhibition, cherry-pick confirmation | 2,600 compounds, 64% hits | shares compounds with Pol eta inh-1 | Pol eta primer extension, TAMRA/BHQ fluorescence, 10 min | Potency, µM, usual class: inhibitors | AID 720502; further: potency means the concentration at half of the fitted maximal effect
# GLS hit conf: glutaminase (human) inhibition, hit confirmation | shares compounds with GLS inhibitor | biochemical glutaminase enzyme inhibition assay | Potency, µM (series often up to 46.1 µM), without a hit: at the top dose activity change, negative = inhibition, usual class: inhibitors | 35 tested, under 10 active; calls by dose curve
# HRP GOx counter: inhibits HRP glutamate oxidase coupled readout, glutaminase counter-screen; shares compounds with GLS inhibitor; activity change, negative = inhibition, % at 46.1 µM; 35 tested, under 10 active; AID 624262; HRP/glutamate oxidase coupled Amplex Red fluorescence counterscreen
# HEK293 tox: HEK-293 cytotoxicity, glutaminase hit confirmation; HEK-293 viability, CellTiter-Glo luminescence, 24 h; AID 624264; 35 tested, under 10 active; shares compounds with GLS inhibitor; activity change, negative = cytotoxicity, % at 46.1 µM
# * marks the source's active call; other numbers are inactive results; ? = inconclusive; · = no result given; [ ] = dose if it differs, or a comment. Unless noted, the call rests on the fitted dose curve; in most records, active means well fitted curve in the direction sought with a large enough effect; inconclusive means small, poorly fitted or top-dose-only effect, or another doubt; inactive means no such curve, though single readings can be large; an effect the other way counts as inactive or inconclusive.
SMILES,APEX1 inh,Pol eta inh-1,Pol kappa inh-1,POLI inh,GLS inhibitor,Pol beta inh,Pol iota confirm,Pol eta inh-2,others
CC1=CC(=O)C=C/C1=C(/c1ccc(O)cc1C)c1ccccc1S(=O)(=O)O,2.3%,0.6%,0.0%,-10.0%,1.9%,·,·,·,
CC(Nc1oc(-c2ccc(COc3ccc(Cl)cc3)o2)nc1C#N)c1ccccc1 (stereo unspecified),·,-16.0%,-7.7%,24.5%,-6.0%,-29.8%,·,·,
Cc1cc(N/N=C/c2ccc(O)cc2)nc(NS(=O)(=O)c2ccccc2)n1,10µM*,20µM*,?,?,12.6µM*,17.8µM*,·,?,PGK validate=5.17µM*
CCn1c(SCC(=O)N/N=C/C(C)=C/c2ccco2)nnc1-c1ccccc1,?,89.1µM*,?,?,0.3%,?,59.7*,?,
Cc1ccccc1-c1nc2c(=O)n(C)c(=O)nc-2n(C)n1,·,·,-21.7%,-88.4%,·,·,1.68*,4.78*,
CCOC(=O)N1CCN(Cc2nc3cc(NC(=O)CC(C)C)ccc3n2C(C)C)CC1,·,·,-16.9%,-7.9%,0.3%,-0.7%,·,·,
COc1cc(Cl)c(C)cc1NC(=O)CSc1ncc(S(=O)(=O)c2ccc(C(C)(C)C)cc2)c(=O)[nH]1,·,10µM*,?,?,?,10µM*,21.2*,30.1*,PGK validate=20.6µM*
Oc1ccc2ccccc2c1C=NC12CN3CCN(CN(C3)C1)C2,-4.6%,20µM*,-8.8%,20µM*,2.2%,4.3%,?,?,
O=C(COC(=O)c1cnccn1)Nc1c(Cl)cc(Cl)cc1Cl,-10.7%,-1.2%,-14.9%,4.6%,-2.2%,·,·,·,
COc1ccc(C(=O)N2CCCC(c3cc(C(=O)NCc4ccc(F)cc4)no3)C2)cc1 (stereo unspecified),·,·,·,·,-0.2%,·,·,·,
Nc1nc2c(s1)CCc1c-2cnn1-c1ccccc1,-9.4%,79.4µM*,-4.2%,14.1µM*,-8.1%,?,23.8*,67.5*,
Cc1cc(C)n(CCc2nc(-c3cccs3)cs2)n1,1.9%,-6.4%,-18.6%,-8.3%,6.8%,3.8%,·,·,
O=C(NCc1ccco1)c1cccc2c1C(=O)c1ccc(/C=C/c3ccccc3)cc1S2(=O)=O,?,14.1µM*,?,25.1µM*,?,·,42.3*,37.9*,Pol kappa inh-2=18.9*
COc1ccc(Br)cc1CC1C(=O)Nc2ccccc21 (stereo unspecified),·,-10.2%,-23.0%,4.9%,-5.9%,-24.5%,·,·,
N=C1/C(=C/c2ccc(-c3cccc(C(=O)O)c3)o2)C(=O)N=C2SC=C(c3ccccc3)N12,?,3.16µM*,7.08µM*,3.98µM*,22.4µM*,28.2µM*,18.9*,7.57*,PGK validate=36.6µM*
O=C(O)C(c1ccccc1)N1C(=O)/C(=C\c2ccc(-c3ccccc3Cl)o2)SC1=S (stereo unspecified),?,39.8µM*,-12.3%,11.2µM*,-3.8%,?,59.7*,37.9*,PGK validate=8.19µM*;Pol kappa inh-2=10.6*
S=c1[nH]nc(-c2cc(-c3ccccc3)n[nH]2)n1/N=C/C=C/c1ccco1,?,22.4µM*,50.1µM*,14.1µM*,3.98µM*,22.4µM*,?,30.1*,Pol kappa inh-2=23.8*
O=C(Cc1cccs1)N/N=C/C=C/c1ccco1,15.7%,8.91µM*,79.4µM*,28.2µM*,2.1%,17.8µM*,?,?,Pol kappa inh-2=29.9*
O=C1C(Cl)=C(NCCCO)C(=O)c2ccccc21,-2.3%,-19.6%,-15.0%,-7.8%,0.9%,-8.6%,·,·,
Cc1ccc(C)c(S(=O)(=O)Nc2ccc3oc(C)c(C(=O)O)c3c2)c1,13.4µM*,10µM*,79.4µM*,14.1µM*,12.6µM*,8.91µM*,33.6*,26.9*,GLS hit conf=?;HRP GOx counter=6.9;HEK293 tox=-7.2
O=C(CNC(=O)c1ccccc1F)N/N=C/c1cc(Br)ccc1OC(=O)/C=C/c1ccco1,-4.4%,-6.2%,?,?,-5.3%,?,·,·,
Cc1ccc(C)c(NC(=O)CN(C)C(=O)c2cccc(N3C(=O)CCC3=O)c2)c1,-5.1%,-1.3%,8.5%,26.8%,-3.7%,·,·,·,
COc1cccc(C(NC(C)=O)c2nc(-c3cccnc3)cs2)c1 (stereo unspecified),·,·,·,·,0.1%,·,·,·,
Cc1ccc(C(C(=O)Nc2ccc3c(c2)OCO3)N(C)C(=O)Cc2c[nH]c3ccccc23)cc1 (stereo unspecified),-1.9%,-18.2%,-16.9%,51.9%,1.0%,1.9%,·,·,
CCC(=O)NC(c1cc(Cl)c2ccccc2c1O)C1CC1 (stereo unspecified),-13.8%,-5.2%,-9.3%,13.5%,9.4%,·,·,·,
CC(=O)Nc1ccc2nc3c(=O)[nH]c(=O)[nH]c3nc2c1,·,·,28.2µM*,8.91µM*,·,28.2µM*,11.9*,16.9*,Pol kappa inh-2=2.38*
CCOc1ccccc1NC(=O)Cn1c(=O)n(Cc2ccccc2)c(=O)c2c1c1cc(C)ccc1n2C,·,-13.6%,-8.1%,8.5%,16.0%,23.9%,·,·,
Nc1ccc(S(=O)(=O)Nc2nccs2)cc1N=Nc1ccccc1[N+](=O)[O-],·,3.16µM*,28.2µM*,7.08µM*,6.4%,·,75.2*,19*,Pol kappa inh-2=?
COc1ccc(CCNC(=O)c2nnn(CC(=O)Nc3ccccc3)c2N)cc1OC,3.8%,4.6%,-12.4%,?,5.2%,?,·,·,

# Source: PubChem
